Hits are enriched below; roughly 6.8% of the tested compounds scored in any of these assays.
T cruzi growth-1 – T. cruzi intracellular proliferation inhibitors, primary screen, cell-based, beta-gal Tulahuen parasites, NIH3T3 host, luminescence. T. cruzi beta-gal in NIH3T3, GalScreen luminescence, 90 h. inhibition, % at 8.34 µM. 77,000 tested, 5.9% active;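 active = mean inhibition above about 93%, with at least 55% of replicates each passing it, limit read from the data, passing the limit was not always enough; inconclusive = only one of those two conditions holds; inactive = neither condition holds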
C diff HTS – C. difficile growth inhibitors, primary screen, HTS | 86,000 tested, 0.25% active | Clostridium difficile clinical isolate growth, OD600, 24 h; hits give low values | AID 1259249, 2017 | growth activity, negative = inhibition, % at 16 µg/mL (by protocol);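 active = mean growth activity at or below -80% and every replicate also at or below -80%; inconclusive = mean at or below -80% but some replicate above -80%; inactive = mean growth activity above -80%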;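 note: 0% = DMSO wells and -100% = levofloxacin 16 µg/mL wells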
Pf Dd2 growth – P. falciparum Dd2 growth inhibitors, primary screen, SYBR Green fluorescence, single dose replicates. 72 h; hits give low values. activity change, % at 10 µM. 94,000 tested, 2.3% active; in the data active = activity change below about -80%; inconclusive = no clear call, values can overlap the other calls
T cruzi growth-2 – T. cruzi intracellular proliferation inhibitors, confirmation, cell-based, NIH3T3 host, beta-gal parasite, luminescence, cherry-pick | shares compounds with T cruzi growth-1 | T. cruzi beta-gal in NIH3T3, GalScreen luminescence, 90 h | inhibition, % at 8.35 µM | 5,600 tested, 72% active | AID 651739, 2012;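 active = mean replicate inhibition above about 95% and at least 55% of replicates individually reaching it, limit read from the data; inconclusive = only one of the two criteria is met; inactive = neither criterion is met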
T cruzi growth-3 – inhibitors of intracellular T. cruzi replication, confirmation, NIH3T3 host cells, beta-gal parasites, cherry-pick, set 2 | inhibition, % at 2.09 µM | shares compounds with T cruzi growth-1 | 5,600 tested, 21% active | AID 651740, 2012 | T. cruzi beta-gal in NIH3T3, GalScreen luminescence, 90 h;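 active = mean inhibition above about 95%, with at least 55% of replicates also reaching it, limit read from the data; inconclusive = meets just one of the two conditions; inactive = meets neither condition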;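 note: plate controls were neutral control median for no effect and positive control median for full effect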
NIH3T3 tox – cytotoxicity in mouse NIH/3T3 fibroblasts, confirmation, cytotoxicity control for T. cruzi proliferation inhibitor project, cell-based, cherry-pick, single point; shares compounds with T cruzi growth-1; NIH/3T3 viability, CellTiter-Glo ATP luminescence, 90 h; cytotoxicity (signal decrease), % at 8.35 µM; 5,600 tested, 14% active; AID 651742, 2012;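 active = mean signal decrease across replicates above about 35% based on untreated-well scatter, with enough replicates individually passing, limit read from the data; inconclusive = no rule stated though some were filed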;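 note: 0% = median of neutral control wells and 100% = median of positive control wells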
NIH3T3 tox 2 – NIH/3T3 fibroblast cytotoxicity, confirmation, cytotoxicity control, cell-based, cherry-pick, single point, set 2; shares compounds with T cruzi growth-1; NIH/3T3 viability, CellTiter-Glo ATP luminescence, 90 h; inhibition, % at 24.9 µM; 5,600 tested, 56% active; AID 651744, 2012;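 active = mean loss of cell viability signal at or above a set limit, and enough replicates individually reaching it; inconclusive = meets only the mean limit or only the replicate share; inactive = meets neither condition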;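 note: 0% = median of neutral control wells and 100% = median of positive control wells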
* marks the source's active call; other numbers are inactive results; u = inconclusive; x = no result shown.

SMILES	T cruzi growth-1	C diff HTS	Pf Dd2 growth	T cruzi growth-2	T cruzi growth-3	NIH3T3 tox	NIH3T3 tox 2
C[C@H](CO)N1C[C@H](C)[C@H](CN(C)C(=O)Nc2ccc(F)cc2)OCc2ccccc2-c2c(n(C)c3ccccc23)C1=O	x	-4.8	-39.2	x	x	x	x
C[C@H](CO)N1C[C@H](C)[C@H](CN(C)C(=O)CCC(F)(F)F)OCc2cn(nn2)CCCC1=O	-4.1	-0.8	10.4	x	x	x	x
CN1c2ccc(-c3cccc(F)c3)cc2[C@@H]2[C@@H](CCN2C(=O)Cc2cccnc2)[C@H]1CO	77.4	-5.6	-8.4	x	x	x	x
C[C@@H]1CCCCO[C@@H](CN(C)S(=O)(=O)c2ccccc2)[C@H](C)CN([C@@H](C)CO)C(=O)c2cc(NC(=O)Cc3ccccc3)ccc2O1	83.3	x	-41.3	x	x	x	x
CCCN(C)C[C@@H]1OCCCC[C@@H](C)Oc2ccc(NC(=O)Nc3ccc(F)cc3)cc2C(=O)N([C@H](C)CO)C[C@H]1C	93.4	10.4	18.8	x	x	x	x
Cn1cnc(S(=O)(=O)N2CC[C@@H]3[C@@H](CO)Nc4ccc(-c5ccc(F)cc5)cc4[C@@H]32)c1	u	-7.0	-68.8	105.2*	75.0	-26.4	-6.8
COc1ccc(CN(C)C[C@@H]2Oc3ccc(NS(=O)(=O)c4c(C)noc4C)cc3CC(=O)N([C@H](C)CO)C[C@@H]2C)cc1	-4.1	-7.9	-37.4	x	x	x	x
C[C@@H]1CN([C@@H](C)CO)S(=O)(=O)c2ccc(-c3ccncc3)cc2O[C@H]1CN(C)Cc1cncnc1	107.8*	1.2	6.2	103.6*	104.2*	3.5	44.8*
Cc1noc(C)c1NC(=O)Nc1ccc2c(c1)C(=O)N([C@H](C)CO)C[C@@H](C)[C@H](CN(C)S(C)(=O)=O)O2	89.3	x	-11.4	x	x	x	x
O=C(C1CCC1)N1CCCCN2[C@H](CO)[C@H](c3ccc(C#CC4CCCC4)cc3)[C@@H]2C1	71.9	-9.1	-5.6	x	x	x	x
COc1cccc(S(=O)(=O)N(C)C[C@H]2Oc3cc(C#CCC(C)C)ccc3S(=O)(=O)N([C@@H](C)CO)C[C@H]2C)c1	u	7.3	-77.0	96.4*	112.2*	17.9	65.8*
CN(C)C(=O)c1cccc(-c2ccc3c(c2)[C@H]2[C@H](CCN2C(=O)c2ccccc2F)[C@H](CO)N3)c1	99.3*	9.3	-9.7	103.4*	83.3	-6.6	15.1
COc1cccc(C(=O)Nc2ccc3c(c2)OC[C@@H](C)N(CCc2ccccc2)C[C@@H](C)[C@H](OC)CN(C)C3=O)c1	117.6*	x	-36.9	103.2*	76.7	10.2	-4.7
C/C=C/c1ccc([C@H]2[C@@H](CO)N(C(=O)C3CCCC3)C23CN(C(=O)NC(C)C)C3)cc1	x	-2.7	-8.5	x	x	x	x
Cc1cc(C(=O)Nc2cccc3c2O[C@H](CN(C)C)[C@@H](C)CN([C@@H](C)CO)C3=O)n(C)n1	101.4*	-1.0	10.2	10.2	24.1	-1.1	4.6
C[C@H](CO)N1C[C@H](C)[C@H](CN(C)C(=O)CC2CC2)Oc2ncc(C#CC3(O)CCCC3)cc2C1=O	52.2	5.2	15.6	x	x	x	x
CC(=O)N1C[C@@H]2[C@H](c3ccccc31)[C@H](CO)N2S(=O)(=O)c1ccccc1	35.5	-2.3	1.3	x	x	x	x
C[C@H](CO)N1C[C@H](C)[C@H](CN(C)S(=O)(=O)c2ccc(Cl)cc2)Oc2ccc(NC(=O)CCCCCC(=O)Nc3ccccc3N)cc2C1=O	x	-22.1	-74.4	x	x	x	x
C[C@H](CO)N1C[C@H](C)[C@@H](CN(C)Cc2ccc(-c3ccccc3)cc2)Oc2c(NC(=O)c3nc4ccccc4s3)cccc2C1=O	u	6.8	-51.1	104.8*	87.2	14.6	12.4
C[C@@H]1CN([C@H](C)CO)C(=O)c2cc(NC(=O)Nc3ccc(F)cc3)ccc2O[C@@H](C)CCCCO[C@H]1CN(C)S(=O)(=O)c1cccs1	33.4	5.1	-71.5	x	x	x	x
C[C@@H]1CN([C@H](C)CO)C(=O)c2cc(NS(=O)(=O)c3ccc(F)cc3)ccc2O[C@@H](C)CCCCO[C@H]1CN(C)C(=O)Nc1ccc(F)cc1	29.6	0.2	-36.7	x	x	x	x
COc1ccc(NC(=O)Nc2ccc3c(c2)C(=O)N([C@@H](C)CO)C[C@H](C)[C@@H](CN(C)S(=O)(=O)c2ccc(Cl)cc2)OCCCC[C@@H](C)O3)cc1	106.7*	-3.1	-79.8	108.7*	112.1*	0.7	18.2
COc1ccc(S(=O)(=O)N2C[C@H](O)COC[C@H]3O[C@@H](CC(=O)N[C@H]4CCN(Cc5ccccc5)C4)CC[C@@H]32)cc1	u	0.1	x	84.4	40.2	-16.7	-1.4
N#C[C@@H]1[C@@H](c2ccccc2C2=CCCCC2)[C@@H](CO)N1C(=O)NC1CCCCC1	x	-2.9	-42.7	x	x	x	x
C[C@H](CO)N1C[C@H](C)[C@H](CN(C)S(=O)(=O)c2ccc(F)cc2)Oc2ncc(-c3ccccc3)cc2C1=O	30.9	x	-29.6	x	x	x	x
SMILES	T cruzi growth-1	C diff HTS	Pf Dd2 growth	T cruzi growth-2	T cruzi growth-3	NIH3T3 tox	NIH3T3 tox 2
CN1c2ccc(-c3ccc(F)cc3)cc2[C@H]2[C@H](CCN2C(=O)Cc2cccnc2)[C@H]1CO	u	-4.1	19.6	92.3	54.7	-15.9	9.8
CO[C@@H]1CN(C)C(=O)c2cc(NS(=O)(=O)c3cccc(F)c3)ccc2OC[C@@H](C)N(Cc2cc(F)ccc2F)C[C@H]1C	u	-3.7	-69.6	102.6*	u	-27.5	14.6
Cc1noc(C)c1NC(=O)Nc1ccc2c(c1)C(=O)N([C@H](C)CO)C[C@@H](C)[C@H](CN(C)C(=O)Nc1cccc3ccccc13)O2	-116.3	x	27.9	x	x	x	x
CCCC#Cc1ccc([C@H]2[C@@H](CO)N3CCCCN(S(=O)(=O)CC)C[C@@H]23)cc1	67.5	2.2	-23.5	x	x	x	x
COc1ccc(NC(=O)N(C)C[C@H]2OCCCC[C@H](C)Oc3ccc(NS(=O)(=O)c4ccccc4)cc3C(=O)N([C@@H](C)CO)C[C@@H]2C)cc1	95.4	-1.1	-58.8	x	x	x	x
COc1ccc(NC(=O)Nc2ccc3c(c2)C(=O)N([C@H](C)CO)C[C@@H](C)[C@H](CN(C)Cc2ccc4c(c2)OCO4)OCCCC[C@@H](C)O3)cc1	101.3*	5.6	-82.9*	92.6	94.5	u	106.4*
Cc1ccc(S(=O)(=O)N(C)C[C@@H]2OCCCC[C@@H](C)Oc3ccc(NC(=O)Nc4ccc5c(c4)OCO5)cc3C(=O)N([C@H](C)CO)C[C@H]2C)cc1	x	x	-73.5	x	x	x	x
COc1ccc(NC(=O)Nc2ccc3c(c2)C(=O)N([C@@H](C)CO)C[C@H](C)[C@@H](CN(C)S(=O)(=O)c2ccccc2)OCCCC[C@H](C)O3)cc1	30.8	-4.9	-54.9	x	x	x	x
CN(C)CC(=O)N1CC[C@@H]2[C@H](CO)Nc3ccc(-c4ccc(C(=O)N(C)C)cc4)cc3[C@@H]21	60.4	-4.5	7.0	x	x	x	x
C[C@@H]1CN([C@H](C)CO)C(=O)CCCn2cc(nn2)CO[C@H]1CN(C)Cc1cccc(O)c1	35.9	0.5	30.3	x	x	x	x
N#C[C@@H]1[C@H](c2ccc(-c3ccccc3)cc2)[C@@H](CO)N1C(=O)Cc1ccccc1	100.9*	10.1	-19.1	107.6*	51.0	21.5	53.0*
